Measurements from paper PMC12136788.
Changes are numbered by the printed parent chain. Whole data set: some 24,000 sequences, median “enrichment r” near 0.99, cut for the highest 2% near 3.7. Many of the other results were omitted from the sample, so the highest values are more common in it than they were.

T1: UNK ZnF1-3 (human, UniProt Q9C0B0 31-174)
T1 sequence: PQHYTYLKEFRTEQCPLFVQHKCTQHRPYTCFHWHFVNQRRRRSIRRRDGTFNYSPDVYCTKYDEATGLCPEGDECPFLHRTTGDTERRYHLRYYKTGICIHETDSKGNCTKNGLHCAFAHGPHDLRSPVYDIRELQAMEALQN

B1: chr2:42509997:42509998:+_ENSG00000143924_ENST00000318522|hu_mus|hu_hu_hu_mus_True|28_48 (ssRNA)
RNA: GGGAGUUCUACAGUCCGACGAUCUCGCUGAGUCCUCUCCUCAUAAUUAAACAGGACUACCACUGAGGCGAUAAAAUAAACUAUCUCCCCGGUCGGAAGCAGGUAUACAUUAGCUCUACAGUCCUUUCCUCGAUAACCGUAUACCAACAGAGGAUUGAGCAUCA
B2: chr3:108363203:108363204:-_ENSMUSG00000068732_ENSMUST00000090546|mus_hu|FALSE|FALSE (ssRNA)
RNA: GGGAGUUCUACAGUCCGACGAUCCCAGGUUUUGAGACGAGGUACUUUCUUGAAGUAGGCACAGGUGCAAACAAAGAGCAAACCAAACACCAGAAUCCCAUCCAAGGAGUACACGUUCGUCAUGGCGGCUGGCCCUGGACCUGGCAACAGAGGAUUGAGCAUCA
B3: chr2:216981417:216981418:+_ENSG00000079246_ENST00000392132|hu_hu|hu_hu_hu_mus_True|48_58 (ssRNA)
RNA: GGGAGUUCUACAGUCCGACGAUCCUGAUACUGGUCCUUGCCAGCAAGGGCAUUAUCAGUGCCAUCUGUGCCAUAGAGGACUAAAGCAAUCUCAUCCUUGCUCUCCGAAAAUACCUGUCGUUGGACAAACAUAGUCAUCACUUUCAACAGAGGAUUGAGCAUCA
B4: 91404753_91404873_2338_CDS_ENSG00000122482_ENST00000337393|human|control|control (ssRNA)
RNA: GGGAGUUCUACAGUCCGACGAUCAGGUUUUUGGUCAACGCUGCUUUUAAUUGUAACAUUCUUAUGAGGAGAGCUGUUUUGAUUGCACAUGUUUACACCUGAUUGGGCAAUGCUUUUCCGAGCUUUCUGUAUUCUGUGUGGCCGCAACAGAGGAUUGAGCAUCA
B5: chr2:153593888:153593889:+_ENSMUSG00000027479_ENSMUST00000028981|mus_hu|FALSE|FALSE (ssRNA)
RNA: GGGAGUUCUACAGUCCGACGAUCAGUAGUGGGUGAGACACAUUUUGCAGAAUCCUGCCAAACAAAGGAACUGAAUAGGCUGUGGGCAAAGCAAAUGAGGGAGAGUUAAGGAAUGAAGUAUUUUAAAUAUUAAUAAUUAAUUCACAACAGAGGAUUGAGCAUCA
B6: chr2:153593888:153593889:+_ENSMUSG00000027479_ENSMUST00000028981|mus_mus|FALSE|FALSE (ssRNA)
RNA: GGGAGUUCUACAGUCCGACGAUCCUCAGUAGUGGGUAACACAUUUUGCAGAGUUCGCCAAACAAAGGAAUUGAAUAGGCUAUGGGUAAAGCAAUUGAGGGAGAAUUAAGGAAUGAAGUAUUUUAAAUAUUAAUAUUUCAGUCACAACAGAGGAUUGAGCAUCA
B7: 77768493_77775406_9844_CDS_ENSG00000091656_ENST00000521891|human|control|control (ssRNA)
RNA: GGGAGUUCUACAGUCCGACGAUCACUGCUGAGAGACAGGGCAGGAGACGAAGUAGCUGAAGUAGGAAACCCAAGCAUGCCUGCACCGGGAGGUGUUAAAGUGUUUGAAUUUUGUGGAAAUCCCGGCAAGGAGGAUGGACCGUUCAACAGAGGAUUGAGCAUCA
B8: chr6:39351226:39351227:-_ENSMUSG00000029922_ENSMUST00000031985|mus_hu|FALSE|FALSE (ssRNA)
RNA: GGGAGUUCUACAGUCCGACGAUCGACAAAGUUAGAUGUGAUCCGGCAUUCUGGGCAGGACUUUAUGAUCUUGCUCUCAAAUUGCUUAGCACUCCUCCACUUGCGAAUGCACUUGAGACAGUAGGUGUGGUUGCAGUUGGAGAGCAACAGAGGAUUGAGCAUCA
B9: chr3:54535082:54535083:-_ENSMUSG00000027752_ENSMUST00000029316|mus_mus|FALSE|FALSE (ssRNA)
RNA: GGGAGUUCUACAGUCCGACGAUCGCAGGCAUCCAAAAUGUUCCCAUCGUAGUCUAGACAAAUGAGGUCACAGUAUAGAACCCAAGCAAGCUUGCCUGGAGAAAUGCAUAAAUCCUCUUUCUUAAUCACCUGUGAGUUGUCAACCAACAGAGGAUUGAGCAUCA
B10: chr4:144447494:144447495:+_ENSG00000153147_ENST00000283131|hu_hu|motif|central (ssRNA)
RNA: GGGAGUUCUACAGUCCGACGAUCCCAGUUGUGUAAUGUAGACUUAGGAACCAAAACCAUAUGAGGCCCAGGAAUGUUUCGGUAAUGUUUCAUGUACCCAAGAAGAGAAAUUGUUUGAAGAGUCUUUCCUAGGCCCAUUUCAUCCAACAGAGGAUUGAGCAUCA
B11: chrX:7701523:7701524:-_ENSMUSG00000031166_ENSMUST00000033506|mus_mus|FALSE|FALSE (ssRNA)
RNA: GGGAGUUCUACAGUCCGACGAUCCAGGCAAGUGUGGGGUCCACCCAAACAGUAGCUGCCAAUGUUGGGGAGUUUGACAACCUAACCUGGUGAAAGCCCCGUGGUUGAACUUAACAUUCUGCACCUAAUUUCCCUACUGCUGUCCAACAGAGGAUUGAGCAUCA
B12: chr11:75578338:75578339:+_ENSMUSG00000020849_ENSMUST00000067664|perfect_dup|motif|central (ssRNA)
RNA: GGGAGUUCUACAGUCCGACGAUCAAAGGGGAGGGGAGAAAAAAAAAAAAGAAAAAGAAAGAAAAACAACAGGGCAGGAACCGGAAUUCUGAGACCAAAUGUGAAAGUCAAAUUUGGUGGUUCUCAGUGACAAUGGGGAACUUCCAACAGAGGAUUGAGCAUCA
B13: 18505133_18505253_973_CDS_ENSG00000101310_ENST00000262544|human|control|control (ssRNA)
RNA: GGGAGUUCUACAGUCCGACGAUCUUCACAGCUUAGCUCAUGAACCUGCACCAUCCUUCCAAAUGUGAUCAGACCCACCAGAGCAUCUGGAGGAAGAAGACUCAGGGACAUCUGCAGGGACUCUUUGAGUGCUUGAAGGUCAUCCAACAGAGGAUUGAGCAUCA
B14: chr15:103023242:103023243:-_ENSMUSG00000009575_ENSMUST00000118152|mus_hu|FALSE|FALSE (ssRNA)
RNA: GGGAGUUCUACAGUCCGACGAUCAACAUCUGAACUAGCAGCUUUGAUGAGGGGUGGGGGGCAGAAAAUUUGCCGAGUCACUAAGUAGUUCCAGUCUUGGAGACAGCUCAGUGAGGACCAAAGCCUGUGUGUCAGGCUUAAACUCAACAGAGGAUUGAGCAUCA
B15: chr11:75578338:75578339:+_ENSMUSG00000020849_ENSMUST00000067664|perfect_dup|FALSE|FALSE (ssRNA)
RNA: B12 RNA with G82U, G83A
B16: 36153137_36166621_529_CDS_ENSG00000145604_ENST00000274255|human|control|control (ssRNA)
RNA: GGGAGUUCUACAGUCCGACGAUCCGCUAGGCGAUACCACCUCUUACAAACACCAGAGACCUUUAGCAGCUCAGGGAGGCACAGACAGGAAAAGAUUCCCAAGAGCAGCUCAUCCGGAAGGGAGUCCCAUGAAACACCUGGAAACAACAGAGGAUUGAGCAUCA
B17: chr7:135839593:135839594:+_ENSMUSG00000042105_ENSMUST00000151237|mus_hu|FALSE|FALSE (ssRNA)
RNA: GGGAGUUCUACAGUCCGACGAUCAGAAUCAGUCACUUCAACAGAGUAAAGCUCUAAAGACACCAGACGAACCAAUACUUGUUGGAAUAUGCCAUACAACUUUCUUACUGUGGGGAUUACAGGGGCAGCCCUGGUUCUGUGUGGCAACAGAGGAUUGAGCAUCA
B18: chr4:99801976:99801977:-_ENSG00000151247_ENST00000280892|hu_hu|motif|central (ssRNA)
RNA: GGGAGUUCUACAGUCCGACGAUCAACACAUUUAUGGAUUCUGGGGAUGUGUACUGUAAUUCUUUGAUUGGGAUAGUGGAAACUCGGGCCAAAAAAAAAAAAAAAAAUGAACACAGAAGUACAAGACAAAGGCGAAUGAGACUUCAACAGAGGAUUGAGCAUCA
B19: chr4:124323795:124323796:+_ENSG00000164056_ENST00000339241|hu_hu|motif|central (ssRNA)
RNA: GGGAGUUCUACAGUCCGACGAUCCCAUGAGUUAGACCUUGGCAACAGGGGAAGAGAAGGUGGGAAACAGGGAAAAAUUCGGAAGAAAACAAAAACAAAAACAAAAACAAAAAACAGCCACAACUUGAAAGCUAAAAGUUCAGGCAACAGAGGAUUGAGCAUCA
B20: chr7:116176368:116176369:+_ENSMUSG00000031028_ENSMUST00000033341|mus_hu|FALSE|FALSE (ssRNA)
RNA: GGGAGUUCUACAGUCCGACGAUCAGACACACACAUACACAGACGGACACAGAGCACCUUGGAGCCAGAAGGAAAGGAAAGCUAGACUUGGAGAAGAGUUGGGGAAGUGAACUUCACCACUCUGCAGAAUUGUUCUGGGGCAGACAACAGAGGAUUGAGCAUCA
B21: chr2:69570450:69570451:+_ENSMUSG00000042133_ENSMUST00000090858|mus_hu|FALSE|FALSE (ssRNA)
RNA: GGGAGUUCUACAGUCCGACGAUCACAAAGACAACGAAAGUUCUCGCAUGUUUUGGGGCACACAUCAGAAAAUAAUUCAAAGACAACUCUUCCAGCAGGUUGAUUGUUAAUGGCAAUGUCAAAAAAACAUCGAGGACGUUGAACCAACAGAGGAUUGAGCAUCA
B22: chr4:124323795:124323796:+_ENSG00000164056_ENST00000339241|hu_hu|FALSE|FALSE (ssRNA)
RNA: B19 RNA with G80U, G81A

Each binder was assayed against T1, UNK ZnF1-3 (assay: nsRBNS (natural sequence RNA bind-n-seq); RBNS binding buffer (assumed for nsRBNS): 25 mM Tris pH 7.5, 150 mM KCl, 3 mM MgCl2, 0.01% Triton X-100, 500 ug/ml BSA, 20 U/ml SUPERase-In, 4 C; UNK is unkempt and MSI1 is Musashi-1; names of the RNAs are library labels; protein concentration not given here; high values mean tight binding).

For B1, which binding signal is on record?
The binding signal was 1.03 enrichment R.

B2 was tested. Which binding signal did it give?
The binding signal was 1.56 enrichment R.

For B3, which binding signal is on record?
The binding signal was 0.722 enrichment R.

B4 was tested. Which binding signal did it give?
Its binding signal is 0.646 enrichment R.

B5 was tested. Which binding signal did it give?
Its binding signal is 4.38 enrichment R.

For B6, which binding signal is on record?
The binding signal was 2.24 enrichment R.

With B7 as the binder, how does the binding signal read?
The binding signal was 1.52 enrichment R.

How did the binding signal turn out when B8 was run?
The binding signal was 0.754 enrichment R.

How did the binding signal turn out when B9 was run?
The binding signal was 1.32 enrichment R.

For B10, which binding signal is on record?
The binding signal was 1 enrichment R.

With B11 as the binder, how does the binding signal read?
The binding signal was 1.26 enrichment R.

Which binding signal does the source give for B12 here?
Its binding signal is 5.06 enrichment R.

B13 was tested. Which binding signal did it give?
Its binding signal is 1.32 enrichment R.

Which binding signal does the source give for B14 here?
The binding signal was 1.22 enrichment R.

For B15, which binding signal is on record?
Its binding signal is 4.7 enrichment R.

Which binding signal does the source give for B16 here?
Its binding signal is 1.46 enrichment R.

B17 was tested. Which binding signal did it give?
The binding signal was 1.69 enrichment R.

How did the binding signal turn out when B18 was run?
Its binding signal is 3.29 enrichment R.

For B19, which binding signal is on record?
Its binding signal is 3.58 enrichment R.

Which binding signal does the source give for B20 here?
Its binding signal is 3.99 enrichment R.

How did the binding signal turn out when B21 was run?
Its binding signal is 1.49 enrichment R.

How did the binding signal turn out when B22 was run?
Its binding signal is 4.13 enrichment R.
